Results on 94 molecules are retold here after PubChem BioAssay AID1578 (Sanford-Burnham Center for Chemical Genomics, 2009).

As a reminder, the inhibition is the change of the read-out against control, counted positive when it falls.

Hit rate of the full screen: of about 290,000 compounds, about 3,000 (1%) were called active. For the sample, actives were picked, then their nearest neighbours and some compounds at random. Values without a mark were called inactive. No stated cut-off is given here; in the data, active means inhibition mostly above about 36% (no sharp cut-off); inactive means mostly below about 34%.

A short description of the assay: inhibition of NOD1-driven NF-kB reporter – cell-based, luminescence, uHTS, primary screen (AID 1578).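 Further: HEK-293T reporter cells stimulated with the NOD1 agonist gamma-tri-DAP.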 The settings on record: NOD1-driven NF-kB luciferase reporter cells, at 4 µM, stronger effect = higher value.
On to `Cc1ccc2[nH]c(=O)c3cc(C(=O)NC(C)C)sc3c2c1`, for which the inhibition was -4.6%.

As to `CC(C)c1ccccc1NC(=O)COC(=O)c1cccnc1`, the inhibition is -18.3%. For `CCCNC(=O)c1onc(CSc2nc3ccccc3[nH]2)c1C(=O)NCCC`, the inhibition is 11.1%. Regarding `C=CCn1c(SCCCc2ccccc2)nc2c1c(=O)[nH]c(=O)n2C`, the inhibition is -1.2%. On to `COCCNC(=O)CCCC(=O)NCCOC`, for which the inhibition is -16.8%. Turning to `CCOC(=O)C1=C(C)N=C2c3ccccc3C(=O)C2C1c1ccc(Br)cc1` (centres undefined), the inhibition is 72.4% (active).

Consider `CC(C)(Cc1ccc(O)cc1)NC(=O)SCc1ccccc1`, for which the inhibition was 72.6% (active).

With `COc1ccc(NC(=O)CSc2ccc(-c3sc(C)nc3C)nn2)cc1`, the inhibition was -17.2%. Consider `Cc1nc(C)c(-c2csc(Nc3ccc(F)cc3)n2)s1`, for which the inhibition was 44.7% (active). Next, `CCOC(=O)C(CCCOc1ccccc1)C(=O)OCC`: 10.5%. Turning to `CCCOc1ccc(N2C(=O)CC(N(Cc3ccco3)C(=O)CC)C2=O)cc1` (centres undefined), the inhibition is -3.4%. Take `Nc1cc(-c2ccccc2)nn1Cc1ccccc1`: the inhibition was -25.1%. In the case of `Cc1ccc(-c2nc3ccc(Cl)cc3c(=O)n2O)cc1`, the inhibition was 1.3%. With `COc1ccc(C2C(C(=O)c3sc(C)nc3C)=C(O)C(=O)N2CCN(C)C)cc1` (centres undefined), the inhibition is -18.4%. As to `COc1ccc(NC(=O)C2CC(=O)OC2c2ccccc2)cc1` (centres undefined), the inhibition was -23.5%. As for `CC(NC(=O)Cn1nc(C(=O)O)c2ccccc2c1=O)C12CC3CC(CC(C3)C1)C2` (centres undefined), the inhibition is -19.8%. For the molecule `O=c1[nH]c(/C(Cl)=C/c2cc(Cl)ccc2O)nc2cc(Cl)ccc12`, the inhibition is 81.7% (active). In the case of `Cc1ccc(S(=O)(=O)N2CCCN(S(=O)(=O)C3CCS(=O)(=O)C3)CC2)cc1` (centres undefined), the inhibition is -14.1%. For the molecule `CCOC(=O)Cn1cncc1-c1ccc([N+](=O)[O-])cc1`, the inhibition was 10.5%. Next, `Cc1cc(C)c2c(N)c(C(=O)NN)sc2n1`: -9.3%; `CC(=O)N/N=C(\C)CCc1ccccc1`: -4.4%; `CCSc1nnc(NC(=O)c2ccc(Br)s2)s1`: -37.5%. `COC(=O)C(Cc1c[nH]c2ccccc12)NC(=O)c1cccs1` (centres undefined): the inhibition was -7.6%.

For `COc1cc(C2C3C(C)N(C)C(=O)N(C)C3N(C)C(=O)N2C)ccc1O` (centres undefined), the inhibition was -20.9%. Consider `O=S(=O)(c1ccc2ccccc2c1)N(CC1CO1)c1ccccc1` (centres undefined), for which the inhibition is -30.1%.

Turning to `Cc1ccc(-c2nnn(CC(=O)N(CCN3CCOCC3)C(C(=O)NC(C)(C)C)c3ccc(C)o3)n2)cc1` (centres undefined), the inhibition is -14.8%. Take `CCOC(=O)c1cnn(-c2ccccc2)c1-n1cccc1C(=O)C(=O)N(C)C`: the inhibition was -12.4%.

Regarding `CNc1ccccc1C(=O)OCC(C)=O`, the inhibition was -41.6%. In the case of `COc1ccc(-n2c(Cc3cccn3C)nnc2SCC(=O)Nc2ccc(C)c(Cl)c2)cc1`, the inhibition is 75.8% (active). To `C/C(CC(=O)NC(C)(C)C)=N\NC(=O)COc1ccc(C)cc1Br` belongs -14%; to `CCOC(=O)CC1C(=O)NCCN1C(=O)COc1ccc(C(C)(C)C)cc1` (centres undefined), -17.7%; to `O=C(O)c1c2c(nc3ccccc13)/C(=C/c1ccc(O)cc1)CC2`, 63.5% (active).

For `CC(C(=O)OCC(=O)c1cccc([N+](=O)[O-])c1)N1C(=O)C2C3CCC(C3)C2C1=O` (centres undefined), the inhibition is -8.4%. To `O=C(NNc1ccnc2cc(Cl)ccc12)C1CCCCC1` belongs 47.5% (active). Next, `O=[N+]([O-])c1cccnc1N/N=C/c1ccccc1O`: -18.6%; `O=C(COC(=O)Cc1ccc(Br)cc1)NCc1ccc(F)cc1`: 48.2% (active); `CN(C)S(=O)(=O)N1CCC(Oc2ccc(C(=O)NC3CCCCC3)cc2)CC1`: -24.9%.

In the case of `CN(C)S(=O)(=O)Oc1ccc(C(=O)Nc2cccc(Cl)c2)cc1`, the inhibition is -35.9%. On to `CCCn1c(=O)c(C(=O)Nc2cnccn2)c(O)c2ccccc21`, for which the inhibition was -22.7%. As for `COCCN1CCN(C(=O)C2CCC(=O)N(Cc3ccccc3OC)C2)CC1` (centres undefined), the inhibition is -18.1%.

`Cn1cc(CNCc2cn[nH]c2-c2ccc(F)cc2)c(-c2ccc3c(c2)OCCO3)n1`: the inhibition was -22.2%. With `N#CC(C#N)=C1C=CC=CN1/C(=C\c1ccco1)C(=O)c1ccccc1`, the inhibition was -25.3%. Take `Cc1ccc(S(=O)(=O)NCc2ccc(C(=O)N3CCCC3)cc2)cc1`: the inhibition was -46%. Turning to `CC(=O)N1CCN(CC(=O)Nc2ccc([N+](=O)[O-])cc2Br)CC1`, the inhibition is -29.7%. `COC(=O)Nc1ccc2c(c1)N(C(=O)CCCl)c1ccccc1S2`: the inhibition was 3.3%.

Consider `C=CCNC(=O)C1CCN(c2c([N+](=O)[O-])cc(C(F)(F)F)cc2[N+](=O)[O-])CC1`, for which the inhibition was 2.2%. With `CC(C)C1OC2(C)OC(=N)C1(C#N)C(C#N)(C#N)C2c1ccccc1` (centres undefined), the inhibition is 78.7% (active). `[S-]C(=Nc1ccc(Cl)cc1)N[n+]1ccccc1`: the inhibition was 104% (active). As for `CC(=O)N(c1ccc(N(C(C)=O)S(=O)(=O)c2cccs2)cc1)S(=O)(=O)c1cccs1`, the inhibition was 3%.

Take `Cc1c(C#N)c(NC(=O)CCl)n(Cc2ccc(F)cc2)c1C`: the inhibition was 94.1% (active). For `COC(=O)CSc1nnc(CNC(=O)c2cccs2)n1-c1cccc(C)c1`, the inhibition was -22.2%.

Turning to `CSc1ccc(Cl)c(C(=O)OCC(=O)N(C)CCC#N)c1`, the inhibition was -28.1%. `CCN(CC)CCCN1C=C2C(=O)C(C)(OC(=O)C3CCCC3)C(=O)C=C2C=C1c1ccsc1` (centres undefined): the inhibition was -2%. As for `O=C(CSCCSCC(=O)c1ccco1)c1ccco1`, the inhibition was -26.9%. Regarding `Fc1cnc(N2CCN(c3ccccc3)CC2)nc1N1CCN(c2ccccc2)CC1`, the inhibition is 43.3%. Consider `O=Cc1ccc(N2CCCC2)c([N+](=O)[O-])c1`, for which the inhibition was -40.9%. As for `COCCn1c(C)cc(C2=NNC(=NC(C)(C)C)SC2)c1C`, the inhibition is -27.4%. `Cc1nc2ccc3[nH]snc3c2n1`: the inhibition is 20.2%. Consider `CC1=NN(c2cccc(C(=O)O)c2)C(=O)/C1=C\C=C\c1ccco1`, for which the inhibition was -11.6%.

For the molecule `Brc1ccc(-c2nc(-c3ccncc3)no2)cc1`, the inhibition is -20.7%. As to `COC(=O)Cc1[nH]n(-c2nc3ccccc3s2)c(=O)c1C(C)=Nc1ccc(Cl)cc1`, the inhibition is 1%.

`Nc1c(-c2ccccc2)c(CSc2nc3ccccc3[nH]2)nn1-c1cccc(C(=O)O)c1`: the inhibition is -21.3%. Next, `NC(=O)Nc1ccc(Cl)cc1`: 0.2%; `Cc1nn(C(C)(C)C)c(OC(=O)c2ccc(Br)o2)c1Sc1ccccc1`: 19.3%.

`CC(=O)Nc1cccc(S(=O)(=O)N2CCCCCC2)c1`: the inhibition was -15.2%. For the molecule `CN1CCN(CC(=O)N2c3ccccc3C(=O)Nc3cccnc32)CC1`, the inhibition was -42.1%.

For the molecule `CC(=O)N1CCN(c2ccccc2NC(=O)c2ccc(C#N)cc2F)CC1`, the inhibition was 2.6%. On to `Cc1ccc(C(=O)Nc2cccnc2Cl)cc1Cl`, for which the inhibition is -74.4%. To `CC(=O)c1c(C)[nH]c(C(=O)OCC(=O)Nc2ccc([N+](=O)[O-])cc2Cl)c1C` belongs -9%; to `CC(Oc1ccc([N+](=O)[O-])cc1)C(=O)NCCCN1CCOCC1` (centres undefined), -6.2%.

As to `C[C@]1(C(=O)NCCc2c[nH]c3ccccc23)C=C[C@@H](Cc2ccccc2)N1C(=O)c1ccccc1`, the inhibition was 84.6% (active). Regarding `Cc1ccc(C(=O)Nc2nc(C)c(C)s2)o1`, the inhibition was -44.9%.

On to `CCCCCNC(=O)C(=O)C1C(=O)Nc2ccccc21` (centres undefined), for which the inhibition was 0.6%.

For `COc1ccc(/C=N/c2nc3ccccc3n2C)cc1OC`, the inhibition is -12.1%. To `O=C1c2[nH]nc(-c3ccccc3O)c2C(c2ccccc2)N1Cc1ccco1` (centres undefined) belongs -0.4%.

In the case of `C=CCNC(=O)c1ccc2c(=O)n(CCCN3CCCC3=O)c(=S)[nH]c2c1`, the inhibition was -17.5%. For `Cc1ccc(C(=O)NC(=S)N2CCN(C)CC2)cc1`, the inhibition was -21.2%.

With `O=C(Nc1ccc(Cl)cc1)Nc1ccccc1Sc1ncc([N+](=O)[O-])s1`, the inhibition is -6.5%. With `CCOc1cc(C2NC(=O)NC(c3ccccc3)=C2C(C)=O)ccc1OCC(N)=O` (centres undefined), the inhibition is 14.5%.

As to `Nc1c(N2CCCC2)c2ccccc2oc1=O`, the inhibition was -10.9%. As for `COc1ccc2cc(C(=O)/C=C/c3cc(OC)c(O)c(OC)c3)ccc2c1`, the inhibition was 62.6%. Next, `Cc1ccc(-c2nc3ccccc3n3nnnc23)cc1`: -53.8%; `Cc1nn(-c2ccccc2Cl)c(Cl)c1/C=N/Nc1nc2ccccc2s1`: 87.9% (active); `Cc1ccc(N(CC(=O)Nc2ccc3c(c2)OCCO3)S(C)(=O)=O)cc1`: -32.2%. `O=C(CNc1ccc2ccccc2c1)N/N=C/c1ccc([N+](=O)[O-])o1`: the inhibition was -5%. Next, `COc1cc(=O)[nH]c(SCC(=O)Nc2ccc3ccccc3c2)n1`: -28.4%. To `Cc1ccc(C(=O)c2ccc([N+](=O)[O-])cc2)c(C)c1` belongs -4.2%; to `COc1cccc2cc(C(=O)NCc3ccc(Cl)cc3)c(=N)oc12`, 85.8% (active); to `Brc1ccc(/C=N/Nc2ccc3ccccc3n2)cc1`, -39.3%. Take `CC(=O)O/N=C(/c1nonc1N)N(C)C`: the inhibition is -21.6%.

Take `CN(c1cc(=O)n2ccccc2n1)C1CCCCC1`: the inhibition was -27.9%. As to `O=S(=O)(Nc1ccc2cn[nH]c2c1)c1ccc(Cl)cc1`, the inhibition is -12.5%. As for `O=C(/C=C/c1ccc([N+](=O)[O-])cc1)Nc1ncc([N+](=O)[O-])s1`, the inhibition was 54.9% (active). With `CCC(=O)NNC(=O)CCC(=O)Nc1ccc(C)cc1C`, the inhibition is -21.4%.
